A selection: hits, their analogues and other compounds. The true share with any hit is near 21%.
TDP1 cell noCPT: qHTS for Inhibitors of human tyrosyl-DNA phosphodiesterase 1 (TDP1): qHTS in cells in absence of CPT; DT40 Tdp1-/- hTDP1 cells, no CPT, ATP luminescence, 48 h; Potency, µM (doses to about 46.2 µM), inactives show at the highest dose activity change, negative = growth inhibition, hits mostly inhibitors; 420,000 compounds, 15% hits; AID 686978, 2013; further: potency means the concentration at half of the fitted maximal effect; nearly all actives have a fitted effect of over 55% in size
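Camptothecin absent (DMSO only). Human TDP1-complemented DT40 knockout cells, 400 cells/well, 37 °C for minimum 48 hr; ATP measured via CellTiter-Glo, 30 min dark incubation, luminescence.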
Gal4-VP16 FLuc: Gal4-VP16 reporter inhibition counter-screen. Drosophila S2 Gal4-VP16 UAS-luciferase, luminescence, 20 h. Potency, µM (top dose mostly 53.6 µM), inactives show at the top dose activity, negative = inhibition, most hits filed as inhibitors. 310,000 compounds, 3.5% hits. AID 2546;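 further: Gal4-VP16 expression switched on by copper sulfate through the metallothionein promoter; potency means the concentration at half of the fitted maximal effect; nearly all actives have a fitted effect of over 50% in size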
DT40 TDP1 CPT: growth inhibition of DT40 Tdp1-/-;hTDP1 cells with camptothecin (screen for TDP1 inhibitors); 420,000 compounds, 12% hits; AID 686979; Potency, µM (series often up to 46.2 µM), inactives show at the highest dose activity change, negative = growth inhibition, usual class: inhibitors; chicken DT40 Tdp1-/-;hTDP1 cells + 20 nM CPT, ATP luminescence, 48 h; further: potency means the concentration at half of the fitted maximal effect; nearly all actives have a fitted effect of over 55% in size
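Cell growth measured by CellTiter-Glo luminescence after a minimum 48 h, 37 C compound exposure with 20 nM CPT in Tdp1-knockout DT40 cells stably expressing hTDP1, seeded 400/well; qHTS titration format.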
RORg inh: inhibitors of mouse ROR gamma transcriptional activity; 310,000 compounds, 5.4% hits; AID 2551; Drosophila S2 Gal4-RORgamma UAS-luciferase reporter, 20 h; Potency, µM (highest dose often 53.6 µM), inactives show at the top dose activity change, negative = inhibition, usual class: inhibitors; P51450; further: potency means the concentration at half of the fitted maximal effect; nearly all actives have a fitted effect of over 60% in size
Target sequence (P51450 whole entry, looked up, the tested form may be a part): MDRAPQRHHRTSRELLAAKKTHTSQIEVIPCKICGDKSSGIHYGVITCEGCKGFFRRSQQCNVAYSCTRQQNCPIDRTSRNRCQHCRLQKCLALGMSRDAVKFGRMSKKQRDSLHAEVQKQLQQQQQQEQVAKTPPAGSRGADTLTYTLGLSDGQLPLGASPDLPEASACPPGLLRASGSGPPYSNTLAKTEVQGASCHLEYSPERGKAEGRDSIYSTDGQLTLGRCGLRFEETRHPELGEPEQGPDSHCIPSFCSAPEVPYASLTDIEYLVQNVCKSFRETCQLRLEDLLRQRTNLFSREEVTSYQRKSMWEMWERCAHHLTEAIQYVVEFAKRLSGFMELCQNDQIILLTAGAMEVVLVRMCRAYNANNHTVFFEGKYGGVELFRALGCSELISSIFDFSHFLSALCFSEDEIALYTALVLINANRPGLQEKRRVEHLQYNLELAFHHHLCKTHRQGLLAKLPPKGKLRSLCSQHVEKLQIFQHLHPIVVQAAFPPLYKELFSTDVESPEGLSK
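Luminescence from a UAS-regulated Photinus luciferase reporter in stably transfected Drosophila Schneider cells is measured; decreased signal marks ROR gamma inhibition. Fusion expression is induced by 700 uM copper sulfate for 20 hr.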
IL1B secr inh: inflammasome signaling inhibition, IL-1 beta readout | THP-1 LPS/ATP IL-1B secretion, AlphaLISA, 16 h; active compounds read low | activity change, % at 57.5 µM | 360,000 compounds, 4.7% hits | AID 743279; in the data active means activity change below about -50%; inconclusive means mostly about -30% to -49%
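Secreted IL-1B measured by AlphaLISA bead assay after 16 h compound exposure of THP-1 cells; compounds (final up to 57.5 uM) added 1 h before LPS (250 ng/mL) and ATP (1.25 mM) stimulation; lower signal means less secretion.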
ELG1 DNA repair: ELG1-dependent DNA repair inhibition; 330,000 compounds, 2.3% hits; AID 504467; HEK293T ELG1-luciferase reporter, luminescence, 16 h; DNA damage induced by 5-fluorouridine; Potency, µM (top dose mostly 46.1 µM), inactives show at the highest dose activity change, negative = inhibition, actives largely listed as inhibitors; further: potency means the concentration at half of the fitted maximal effect; nearly all actives have a fitted effect of over 55% in size
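Quantitative HTS, concentration-response format. 2,000 cells/well co-treated with 5-fluorouridine and compound, 16 hr in 5% CO2 at 37 °C; ONE-Glo luminescence read after 30 min.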
The depositor's hits bear a star; ? = inconclusive; · = no result given; [ ] = remark or other dose. Unless noted, the call rests on the fitted dose curve; in most records, active means well fitted curve in the direction sought with a large enough effect; inconclusive means small, poorly fitted or top-dose-only effect, or another doubt; inactive means no such curve, though single readings can be large; an effect the other way counts as inactive or inconclusive. On the % scale 0 is the no-effect control and ±100 the full control effect.

SMILES	TDP1 cell noCPT	Gal4-VP16 FLuc	DT40 TDP1 CPT	RORg inh	IL1B secr inh	ELG1 DNA repair
NC(=O)c1oc2ccccc2c1NC(=O)c1ccc([N+](=O)[O-])o1	0.58µM*	?	0.73µM*	?	-91*	?
CCOc1ccc(C=NNC(=O)c2cccc3ccccc23)cc1OCC	18µM*	·	?	·	7	·
COc1ccc(NC(=O)C2Cc3c(-c4ccncc4)ccnc3O2)cc1OC (stereo not drawn)	?	·	?	·	0	·
C#CCN(C[C@@H]1[C@@H](OC(=O)NCc2ccco2)[C@@H](OC(=O)NCc2ccco2)CN(C(=O)OC(C)C)N1C(=O)OC(C)C)S(=O)(=O)c1ccc(C)cc1	9.2µM*	·	15µM*	·	-98*	·
CCCn1nnnc1NCc1ccc(F)cc1	6%	-5%	1%	-25%	8	3%
CC(C)(C)n1nnnc1C(c1cccs1)N(Cc1cccnc1)Cc1ccccc1Cl (stereo not drawn)	18µM*	-4%[0.365 µM]	?	?	-12	?
CCOC(=O)c1c(C)[nH]c(N=Nc2ccccc2)c1C	23µM*	?	?	?	-3	?
CCN1C(=O)[C@H]2[C@@H](c3ccc(C)cc3)N3C(=O)N(c4ccc(C(F)(F)F)cc4)C(=O)[C@@]3(CC(C)C)[C@H]2C1=O	16µM*	-1%	?	?	2	-2%
CC(=O)N[C@H]1CSSC[C@@H](C(=O)N2CCC[C@H]2C(=O)N2CCC[C@H]2C(=O)N[C@@H](CCCCN)C(=O)N[C@@H](CC(=O)O)C(N)=O)NC(=O)CNC(=O)[C@H](Cc2c[nH]c3ccccc23)NC(=O)[C@H](CCCNC(=N)N)NC(=O)[C@@H](Cc2ccc(Cl)c(Cl)c2)NC(=O)[C@H](Cc2cnc[nH]2)NC(=O)[C@H](CCC(=O)O)NC1=O	·	-4%	·	8%	·	·
CCC(=O)Nc1nc2ccccc2n1CCN1CCOCC1	-2%	?	-8%	14µM*	17	8%
O=c1c2sccc2n(Cc2cc(=O)n3cc(Cl)ccc3n2)c(=O)n1-c1ccccc1	-12%	·	1%	·	·	·
CCn1c(=O)n(-c2ccc(F)c(Cl)c2)c(=O)c2c3c(sc21)CN(C(C)=O)CC3	-18%	·	?	·	·	·
O=C(OCc1ccccc1)N1CCCC2CC1c1ccccc12 (stereo not drawn)	?	·	-30%	·	24	·
Cc1ccc(CNC(=O)C2CCN(c3ncnc4c3nc3n4CCCCC3)CC2)cc1	4%	·	12%	·	·	·
CCc1ccc2c(c1)c(=O)c(S(=O)(=O)c1ccccc1)cn2CC(=O)Nc1cc(C)ccc1C	0%	·	16%	·	·	·
Cc1occc1-c1nnc(SCC(=O)N2CCc3ccccc32)o1	21µM*	4%	16µM*	-20%	-9	7%
Cc1ccc(-c2nn3c(=O)cc(CN4CCN(C(=O)/C=C/c5ccccc5)CC4)nc3s2)cc1	-15%	·	-12%	·	·	·
COC(=O)c1cc(NC(=O)COC(=O)C2COc3ccccc3O2)cc(C(=O)OC)c1 (stereo not drawn)	-8%	·	-1%	·	-5	21%
Cc1ccc(-c2nn(CCC(=O)O)cc2/C=C\C(=O)c2ccc(Br)cc2)cc1	?	19%[10 µM]	12µM*	?	-25	-3%
Fc1ccc(/C=N/Nc2cc(N3CCOCC3)ncn2)cc1	-10%	?	-25%	?	-27	?
CN(C)C(=O)c1ccc(Nc2nnc(-c3ccc(O)cc3)c3ccccc23)cc1	?	-6%	?	-9%	-55*	6%
Cc1ccc(NC(=O)C(Cc2ccccc2)n2cccc2)cc1 (stereo not drawn)	23µM*	4%	?	25%	?	-9%
CC(C)N(c1ccccc1)c1ccc(NC(=O)[C@@H]2O[C@H](CO)[C@H](O)[C@H](O)[C@H]2O)cc1	-7%	·	-14%	·	22	·
O=C(CSc1ccccc1)Nc1ccc(-c2nc3ccccc3[nH]2)cc1	10µM*	?	23µM*	?	2	?
COc1ccc(-c2noc(N3CCC(C(=O)Nc4ccc(F)cc4)CC3)n2)cc1	-26%	-27%	3%	-19%	0	-4%
SMILES	TDP1 cell noCPT	Gal4-VP16 FLuc	DT40 TDP1 CPT	RORg inh	IL1B secr inh	ELG1 DNA repair
CC(C)Cc1ccc(CN2CCCC(NC(=O)c3nn(C)c(=O)c4ccccc34)C2)cc1 (stereo not drawn)	?	·	?	·	-13	-22%
Cc1csc[n+]1CC(=O)c1ccc(I)cc1	?	·	16µM*	·	·	·
COc1ccc(C2Nc3ccccc3C(=O)N2c2cccc3ccccc23)cc1COc1c(C)cccc1C (stereo not drawn)	2.8µM*	·	3.2µM*	·	·	·
CC(C)=CCC/C(C)=C/CNC(=O)C[C@H]1C[C@H](C(=O)N(C(C)C)C(C)C)[C@@]2(C)c3[nH]c4cc(-c5ccco5)ccc4c3CCN2C1=O	?	·	?	·	-65*	-2%
COc1ccccc1N1CCN(C(CNS(=O)(=O)c2cccs2)c2cccnc2)CC1 (stereo not drawn)	?	-13%	?	-16%	-11	-10%
Cc1cccc(C)c1OCC(=O)OC/C(O)=C(\C#N)c1nc2ccccc2[nH]1	21µM*	18µM*	?	10µM*	-28	7%
Cc1ccc(-c2cc(C(=O)Oc3ccc(C#N)cc3)no2)cc1	?	·	-27%	·	·	·
Cc1ccc2c(c1)C(c1ccc(F)cc1)N(C(=O)c1ccccc1Br)CC(=O)N2 (stereo not drawn)	-20%	-5%	-19%	13%	5	-16%
Cn1c(=O)n(C)c2cc([N+](=O)[O-])c(N3CCN(S(=O)(=O)c4ccc(C(C)(C)C)cc4)CC3)cc21	?	-16%	21µM*	?	-30	?
O=C(c1cnccn1)N1CCC[C@@]2(CCN(Cc3nccs3)C2)C1	-4%	-8%	8%	17%	·	·
CCNc1ncc2nc(CCc3ccccc3)c(=O)n(CCOC)c2n1	-15%	-8%	10%	-1%	·	·
COCCNC(=S)N/N=C/c1ccc2c(c1)OCCO2	-19%	?	-10%	10µM*	-21	13%
COc1ccccc1-c1nc(C#N)c(N2CCC(Cc3ccccc3)CC2)o1	18µM*	-2%	?	-10%	-4	-16%
CCOc1cc(Cl)c(S(=O)(=O)NCc2ccccn2)cc1Cl	?	20µM*	-26%	13µM*	-14	-8%
COc1cccc(C(=O)Nc2nc3ccccc3[nH]2)c1	?	10µM*	-23%	4µM*	-19	?
Cc1cccc(C=NOCCc2ccccc2)n1	-4%	·	3%	·	-9	·
COc1ccccc1NC(=O)c1nc(SCc2ccc(F)cc2)ncc1Cl	-10%	·	-20%	·	·	·
Cc1ccccc1OCC(=O)Nc1cccc(S(=O)(=O)NC2=NCCCCC2)c1	?	·	?	·	-8	-1%
CN1OC[C@@H]2CN(C(=O)CCc3ccccc3)[C@H](c3cccc(N4CCOCC4)c3)C[C@@H]21	14%	·	3%	·	-5	·
CC1(C(=O)NS(=O)(=O)c2cccc(C#N)c2)CCN1C(=O)Cc1ccc(Cl)cc1Cl (stereo not drawn)	-10%	·	-16%	·	-8	·
Cc1cccc(NC(=O)CSC2=Nc3ccccc3C3=NC(CCC(=O)NCc4ccc(F)cc4)C(=O)N23)c1 (stereo not drawn)	?	·	-29%	·	·	·
